Bioassay records deposited in PubChem BioAssay by several laboratories.
Compounds with a hit are over-represented: about 32% of the library has one in this group of screens.
CYP2C9 act – CYP2C9 (human) activation; activation factor at 5 µM; recombinant CYP2C9, luciferin-H conversion, luminescence; active compounds read high; factor 1 = untreated enzyme, 0 = blocked; P11712; actives 1.4% (n = 96,000);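 active means activation factor of 2 or more for CYP2C9 at a 5 µM dose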
CYP2C9 inh – blocks human cytochrome P450 2C9; P11712; CYP2C9 Supersomes, luciferin-H conversion, luminescence; inhibition, % at 5 µM; actives 20% (n = 96,000);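 active means blocking of liver enzyme CYP2C9 beyond about 50% at 5 µM, limit read from the data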
CYP2C19 act – cytochrome P450 2C19 (human) activation; recombinant CYP2C19, luciferin-H EGE luminescence; active compounds read high; 0 = fully inhibited enzyme, 1 = untreated enzyme; activation factor at 5 µM; 96,000 tested, under 10 active; AID 1025;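 active means activation factor of at least 2 at 5 µM in the primary screen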
Target sequence (P33261 whole entry, looked up): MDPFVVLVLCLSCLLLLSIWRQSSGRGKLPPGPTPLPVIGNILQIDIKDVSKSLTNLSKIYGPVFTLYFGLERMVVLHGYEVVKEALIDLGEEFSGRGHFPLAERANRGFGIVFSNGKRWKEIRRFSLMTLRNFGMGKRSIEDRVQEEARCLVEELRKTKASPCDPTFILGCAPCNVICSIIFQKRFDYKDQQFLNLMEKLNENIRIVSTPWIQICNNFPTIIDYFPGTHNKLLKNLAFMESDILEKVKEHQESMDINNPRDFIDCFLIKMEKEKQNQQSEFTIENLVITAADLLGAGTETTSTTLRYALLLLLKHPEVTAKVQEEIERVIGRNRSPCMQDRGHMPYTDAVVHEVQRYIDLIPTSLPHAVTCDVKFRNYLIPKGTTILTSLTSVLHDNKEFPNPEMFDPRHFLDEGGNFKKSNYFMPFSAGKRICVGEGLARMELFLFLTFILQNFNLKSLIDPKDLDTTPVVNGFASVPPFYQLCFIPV
PostGolgi yeast – growth inhibition of a yeast mutant, post-Golgi transport screen; actives 0.9% (n = 98,000); post-Golgi transport phenotypic cell assay; inhibition, % at 10 µM;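 further: yeast cells grown in 1536-well plates; yeast grown about 18 h at 30C before absorbance read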
PostGolgi ctrl – growth of the yeast control strain, post-Golgi counter-screen; efflux-deficient yeast background strain, growth absorbance A615, 16 h; inhibition, % at 10 µM; actives 5% (n = 98,000); AID 738
CYP2C19 inhib – inhibitors of human CYP2C19; P33261; CYP2C19 Supersomes, luciferin-H EGE luminescence, 30 min; inhibition, % at 5 µM; actives 21% (n = 96,000);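 active means CYP2C19 inhibition above a set limit at 5 µM in the primary screen, cut at about 50% in these data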
Of the large screens only hits and unclear results are named; the others gave an inactive call. Unless noted, no stated cut-off is given here; in the data, active means inhibition above about 30%; inactive means the rest.

COc1ccc(C(NC(=O)c2ccc(-c3ccccc3)cc2)c2ccccc2)cc1 (stereo unspecified)	none
COc1ccc(O)c(C(=O)CC(=O)c2ccc(F)cc2)c1	PostGolgi yeast 33, PostGolgi ctrl 35
N#CCCn1c(Cl)nc2ccccc21	none
COc1cccc(S(=O)(=O)NCc2ccc(C(=O)Nc3ccc(C)cc3)cc2)c1	none
Cc1ccccc1CSCC(=O)c1c(N)n(CC(C)C)c(=O)n(C)c1=O	none
Cc1ccc(NC(=O)CCN2CCN(C/C=C/c3ccccc3)CC2)cc1	none
O=C(NCc1nnc(SCC(=O)N2CCC(Cc3ccccc3)CC2)o1)c1ccccc1F	CYP2C9 inh 71.5
COc1ccc(OC)c(S(=O)(=O)N2CCC(C(=O)Nc3cccc(C(F)(F)F)c3)CC2)c1	none
O=C(CN(C1CCCCC1)C1CCCCC1)N1CCc2ccccc2C1	CYP2C9 inh 65.2, CYP2C19 inhib 75.7
COc1cc(CNCCSc2nnnn2C)cc(OC)c1OC	CYP2C19 inhib 56.7
O=C(NCCCN1CCOCC1)c1ccc(-n2nc(C(F)(F)F)cc2-c2cccs2)cc1	CYP2C9 inh 65.1
CN(C)CCCNC(=O)c1ccc(-c2ccccc2)cc1	none
C=CCOC(=O)C1=C(C)OC(N)=C(C#N)C1c1ccccc1F (stereo unspecified)	CYP2C9 inh 56, CYP2C19 inhib 81
O=C(COc1ccc(-c2ccccc2)cc1)N1CCN(S(=O)(=O)Cc2ccccc2)CC1	CYP2C9 inh 53.3
COc1ccc(Cn2nnc3c(=O)[nH]c(C(=O)NCCc4ccc(F)cc4)nc32)cc1OC	CYP2C9 inh 74, PostGolgi ctrl 31
COc1cccc(OC)c1OCCOCCn1cnc2ccccc2c1=O	CYP2C19 inhib 77
O=C(OCCN1C(=O)c2ccccc2C1=O)c1cc(S(=O)(=O)N2CCOCC2)ccc1Cl	CYP2C9 inh 85.5, CYP2C19 inhib 78.5
Cc1ccc(C)c(N2CCN(C(=O)c3cc4ccccn4n3)CC2)c1	none
N#CCSc1nnc(CNc2cccc(Cl)c2)o1	none
CCOc1ccc(NC(=S)N(Cc2ccc(Cl)cc2)Cc2ccco2)cc1	none
COc1ccc(NC(=O)CSc2nc(O)c(Cc3ccccc3)c(=O)[nH]2)cc1	none
Cc1ccccc1C(=O)NCc1nnc(SCC(=O)N2c3ccccc3Sc3ccccc32)n1C	none
O=C(Cn1c(C(F)(F)F)nc2ccccc21)NCCN1CCCC1	none
CCc1nnc(NC(=O)C2Cc3ccccc3CN2S(=O)(=O)c2ccc(C)cc2)s1 (stereo unspecified)	CYP2C9 inh 64, PostGolgi ctrl 41, CYP2C19 inhib 99
CCc1ccccc1NC(=O)CC1S/C(=N\c2nccs2)N(CC)C1=O (stereo unspecified)	CYP2C9 inh 97.2, CYP2C19 inhib 96.1
CCN1CCN(CNC(=O)c2cnccn2)CC1	none
O=C(CCCC(=O)N(CC(=O)NC1CCCC1)C1CCCC1)Nc1ccccn1	PostGolgi ctrl 33.9
COc1ccc(OC)c(-n2c(C)ccc2-c2ccc(S(C)(=O)=O)cc2)c1	CYP2C9 inh 98, CYP2C19 inhib 96
CCc1ccc(OCC(O)CN2CCN(c3ccccc3)CC2)cc1 (stereo unspecified)	PostGolgi ctrl 33, CYP2C19 inhib 67
CC(C)CCN(C(=O)Nc1ccccc1)C(C)c1cccs1 (stereo unspecified)	CYP2C9 inh 73.5
CS(=O)(=O)N(CC(=O)NCc1ccc2c(c1)OCO2)c1ccc(Cl)cc1	none
Cc1cc2cc(CN(Cc3ccc4c(c3)OCO4)Cc3nnnn3C3CCCC3)c(=O)[nH]c2cc1C	none
Cc1ccccc1Nc1nc(CSc2nnnn2-c2ccccc2)cs1	CYP2C9 inh 50.6, CYP2C19 inhib 93.7
CCOc1ccccc1OCCOc1ccccc1OC(C)C	CYP2C19 inhib 56
CCCNC(=S)Nc1ccc(Oc2ccccc2)cc1	CYP2C19 inhib 67.9
Cc1ccc2c(CC(=O)OCn3nnc4ccccc4c3=O)coc2c1	none
CCOC(=O)C1=C(C)NC(=O)NC1c1c(O)ccc2ccccc12 (stereo unspecified)	CYP2C19 inhib 86
COc1ccc(-c2cc(N)n(S(=O)(=O)c3ccc(C)cc3)n2)c(OC)c1	none
CCOc1cc(-c2cc(-c3ccccc3)nc(N)c2C#N)ccc1O	CYP2C9 inh 53.6, CYP2C19 inhib 52.2
C=CCN1C(=O)CSc2ccc(C(=O)NCCC3=CCCCC3)cc21	CYP2C9 inh 51.6
O=C1C2CC=CCC2C(=O)N1CC(=O)N(Cc1ccccc1)C1CCS(=O)(=O)C1 (stereo unspecified)	none
O=C(C/C=N/OCc1ccccc1F)c1cnc(-c2ccc(Cl)cc2)s1	CYP2C19 inhib 95.9
O=C1c2ccccc2C(=O)N1CCSc1ccccc1	CYP2C19 inhib 52.3
NC(=S)NNC(=O)c1ccccc1	none
CCc1ccc(C(=O)Nc2cc3c(cc2Cl)OCCCO3)cc1	CYP2C9 act 2.2
COc1cc(-c2nc(-c3ccc4c(c3)-c3ccccc3S4(=O)=O)c(-c3ccccc3)[nH]2)cc(OC)c1O	CYP2C9 inh 78.5, CYP2C19 inhib 79.4
C=CCSc1nnc2n(-c3ccccc3OC)c(=O)c3c4c(sc3n12)CCC4	none
Cc1ccc(N2CC(C(=O)N3CCCc4ccccc43)CC2=O)cc1 (stereo unspecified)	CYP2C9 inh 96, CYP2C19 inhib 68
Cc1ccc(-c2[nH]c(=O)n3ccncc23)s1	none (no result: CYP2C9 act, CYP2C9 inh, CYP2C19 act, CYP2C19 inhib)
CCOc1ccc(C2C(C(=O)c3ccco3)=C(O)C(=O)N2CCN(C)C)cc1 (stereo unspecified)	none
O=C1C/C(=C/NCc2ccccc2)C(=O)N1	none
O=C(CN1CCN(Cc2ccccc2Cl)C1=O)NCC1CCCO1 (stereo unspecified)	none
CC1=C(C(=O)OCC(C)C)C(c2ccsc2)NC(=O)N1 (stereo unspecified)	CYP2C9 inh 52, CYP2C19 inhib 65
COC(=O)Cc1c(C)nc2nc(-c3ccco3)[nH]n2c1=O	none (no result: CYP2C9 act, CYP2C9 inh, CYP2C19 act, CYP2C19 inhib)
COc1ccc(C(=O)O)cc1F	none
CCOC(=O)C1=C(C)NC(=O)CC1c1cc2c(cc1Br)OCO2 (stereo unspecified)	CYP2C9 inh 90, CYP2C19 inhib 99
Cc1ccc(NCCC(=O)c2ccc(Cl)cc2)cc1	CYP2C19 inhib 83.1
NC(=O)c1sc2nc3c(c(-c4ccc(Cl)cc4)c2c1N)CCCC3	PostGolgi ctrl 35
COc1ccc(CN2CCSCC2)cc1C	none
C=CCNS(=O)(=O)c1ccc2nsnc2c1	none
Cc1ccc(CSc2nnc(-c3ccccn3)n2C)cc1	none
O=C(CCn1nnc2ccccc2c1=O)N[C@H](C(=O)O)c1ccccc1	none
O=C(COc1cccc2ccccc12)NNC(=O)[C@@H]1CCCC[C@@H]1C(=O)O	none
CCc1nccn1S(=O)(=O)c1ccc(Br)cc1Br	CYP2C9 inh 58.7, CYP2C19 inhib 91.9
CC(C)(C)NC(=O)C(c1cccs1)N(CC1CCCO1)C(=O)Cn1nnc(-c2cccs2)n1 (stereo unspecified)	none
CC(C)(C)c1ccc(NC(=O)COc2ccc(-n3ccnc3)cc2)cc1	CYP2C9 inh 98.9, PostGolgi yeast 73.0, PostGolgi ctrl 57.6, CYP2C19 inhib 99.0
Cc1ccc(OCC(=O)N2CCN(C(=O)Cc3ccccc3)CC2)cc1	PostGolgi ctrl 30.9
CCc1ccc(NC(=O)CCn2ccnc2C)cc1	CYP2C9 inh 68.5, CYP2C19 inhib 82.9
c1ccc2c(c1)oc1c(NCCN3CCOCC3)ncnc12	none
Cc1csc(-c2cnn(-c3ccccc3)c2NC(=O)c2cccc(F)c2)n1	none
CCN(CC)CCNc1nc2cc(OC)c(OC)cc2c2nc(-c3ccccc3)nn12	none
O=C(O)c1ccccc1SCc1ccc2c(c1)OCO2	none
